Experimental data: PubChem BioAssay
Active and inactive are the calls of the source. Unless noted, the rule behind the calls is not given here.

How the values were obtained:
[1] = test system: Wnt5a (protein binding on small-molecule microarray); assay: small molecules binding Wnt5a protein – biophysical, small-molecule microarray, 635/667 nm fluorescence, primary screen (AID 1142); details: 635 nm fluorescence, higher = more signal;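 note: fluorescence read at 667 nm with signal to noise per printed feature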
[2] = ATP-based viability of Huh7 replicon cells – cell-based, CellTiter-Glo luminescence, basal, 48 h, cytotoxicity control for HCV replication inhibitor project, primary screen (AID 1143); details: higher = more signal, called active from +8 up or from −8 down;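 note: Huh7 hepatoma cells carrying a hepatitis C replication reporter with no stimulus; test concentration not given here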
[3] = Pseudomonas biofilm growth suppression – PAO1 strain, BacTiter-Glo luminescence, LB-PBS, primary screen (AID 1144); details: P. aeruginosa PAO1 biofilm, 12 h, higher = more signal
[4] = basal CRE-LacZ reporter activity in PC12 – cell-based, unstimulated, primary screen (AID 1145); details: no forskolin, luminescence, 4.5 h, higher = more signal, called active from +8 up or from −8 down
[5] = forskolin-driven CRE-LacZ activity in PC12 – cell-based, CRE-LacZ reporter, forskolin-stimulated, primary screen (AID 1146); details: luminescence, 4.5 h, higher = more signal, called active from +8 up or from −8 down;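 note: PC12 cells with 6xCRE LacZ reporter stimulated by forskolin 10 µM; beta-galactosidase reporter signal reflecting CREB driven transcription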
[6] = target: Streptavidin (Streptomyces avidinii) (UniProt P22629); assay: compounds binding control protein streptavidin – biophysical, small-molecule microarray, 635/667 nm fluorescence, artefact control for SMM compound annotation, primary screen (AID 1147); details: higher = more signal;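 note: signal reflects streptavidin binding to arrayed compounds as a control protein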
[7] = probe aInhba binding on compound microarray – biochemical, small-molecule microarray, 635/667 nm fluorescence, primary screen (AID 1148); details: higher = more signal;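 note: score merges 667nm spot fluorescence with signal-to-noise for antibody binding to printed compounds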
Torsin-1A (Homo sapiens) [8] = target: Torsin-1A (Homo sapiens) (UniProt O14656); assay: TOR1A wild-type binding on microarray – cell lysate, small-molecule microarray, lysate, 635/667 nm, primary screen (AID 1149); details: COS7 hTOR1A-WT lysate, 635 nm fluorescence, higher = more signal
Torsin-1A (Homo sapiens) [9] = target: Torsin-1A (Homo sapiens) (UniProt O14656); assay: torsin A mutant lysate binding on microarrays – cell lysate, small-molecule microarray, COS7 lysate, 635/667 nm fluorescence, primary screen (AID 1150); details: COS7 hTOR1A mutant lysate, 635 nm fluorescence, higher = more signal;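 note: score pools 667 nm emission and signal to noise measuring lysate protein binding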
[10] = test system: Sonic hedgehog protein (Shh); assay: Sonic hedgehog microarray binding compounds – biochemical, small-molecule microarray, 635/667 nm fluorescence, primary screen (AID 1151); details: 635 nm fluorescence, higher = more signal;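 note: Shh protein binding to compounds spotted on small-molecule microarray slides; score combines spot fluorescence intensity with signal-to-noise across triplicate slides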
[11] = optical density shifts of acrAB sulA E. coli – strain DRC41, OD650, 48 h, E. coli filamentation inducer project, primary screen (AID 1152); details: higher = more signal, called active from +8 up or from −8 down;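 note: E. coli MC1000 strain DRC41 lacking acrAB efflux pump and sulA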
[12] = probe aLefty1 binding on compound microarray – biochemical, small-molecule microarray, 635/667 nm fluorescence, primary screen (AID 1153); details: higher = more signal;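 note: score merges spot fluorescence with signal-to-noise ratio from the scanned slide images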
[13] = plasmodial surface anion channel blockers, osmotic lysis – cell-based, P. falciparum Indochina, OD700, 1 h, primary screen (AID 1154); details: P. falciparum Indochina infected RBC osmotic lysis, higher = more signal, called active from +8 up or from −8 down
[14] = plasmodial surface anion channel blockers, osmotic lysis – cell-based, P. falciparum Indochina, OD700, 2 h, primary screen (AID 1155);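 note: lysis reports solute entry through the parasite surface anion channel PSAC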; details: P. falciparum Indochina infected erythrocytes, higher = more signal, called active from +8 up or from −8 down
[15] = changes in parasitized red cell lysis, either direction – P. falciparum Indochina, OD700, 3 h, PSAC antagonist project, primary screen (AID 1156); details: P. falciparum-infected erythrocytes, osmotic lysis, higher = more signal, called active from +8 up or from −8 down
[16] = plasmodial surface anion channel blockers, osmotic lysis – cell-based, P. falciparum Indochina, OD700, 18 h, primary screen (AID 1157); details: P. falciparum Indochina infected erythrocytes, osmotic lysis OD700, 18 h; higher = more signal, called active from +8 up or from −8 down
[17] = S6 kinase pathway phospho-S6 level changes – cell-based, A549, cytoblot, luminescence, serum-stimulated, primary screen (AID 1158); details: 5 h, higher = more signal;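 note: serum-stimulated A549 lung adenocarcinoma cells; signal is phosphorylated S6 detected by cytoblot immunostaining with HRP secondary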
[18] = target: NADPH oxidase 2 (Homo sapiens) (UniProt P04839); assay: compounds shifting NOX2 Amplex Red fluorescence – cell-based, HEK293-NOX2, PMA-stimulated, NOX inhibitor project, primary screen (AID 1159); details: 45 min, higher = more signal, called active from +8 up or from −8 down; note: test concentration not given here
[19] = target: NADPH oxidase 4 (Homo sapiens) (UniProt Q9NPH5); assay: compounds shifting NOX4 Amplex Red fluorescence – cell-based, HEK293-NOX4, tetracycline-induced, NOX inhibitor project, primary screen (AID 1160); details: HEK293-NOX4, Amplex Red H2O2 fluorescence, 45 min; higher = more signal, called active from +8 up or from −8 down
[20] = target: NADPH oxidase 5 (Homo sapiens) (UniProt Q96PH1); assay: compounds shifting NOX5 Amplex Red fluorescence – cell-based, HEK293-NOX5, NOX inhibitor project, primary screen (AID 1161); details: HEK293-NOX5, ionomycin, 45 min, higher = more signal
Chain of NADPH oxidase 5 (Homo sapiens) (Q96PH1 whole entry, looked up): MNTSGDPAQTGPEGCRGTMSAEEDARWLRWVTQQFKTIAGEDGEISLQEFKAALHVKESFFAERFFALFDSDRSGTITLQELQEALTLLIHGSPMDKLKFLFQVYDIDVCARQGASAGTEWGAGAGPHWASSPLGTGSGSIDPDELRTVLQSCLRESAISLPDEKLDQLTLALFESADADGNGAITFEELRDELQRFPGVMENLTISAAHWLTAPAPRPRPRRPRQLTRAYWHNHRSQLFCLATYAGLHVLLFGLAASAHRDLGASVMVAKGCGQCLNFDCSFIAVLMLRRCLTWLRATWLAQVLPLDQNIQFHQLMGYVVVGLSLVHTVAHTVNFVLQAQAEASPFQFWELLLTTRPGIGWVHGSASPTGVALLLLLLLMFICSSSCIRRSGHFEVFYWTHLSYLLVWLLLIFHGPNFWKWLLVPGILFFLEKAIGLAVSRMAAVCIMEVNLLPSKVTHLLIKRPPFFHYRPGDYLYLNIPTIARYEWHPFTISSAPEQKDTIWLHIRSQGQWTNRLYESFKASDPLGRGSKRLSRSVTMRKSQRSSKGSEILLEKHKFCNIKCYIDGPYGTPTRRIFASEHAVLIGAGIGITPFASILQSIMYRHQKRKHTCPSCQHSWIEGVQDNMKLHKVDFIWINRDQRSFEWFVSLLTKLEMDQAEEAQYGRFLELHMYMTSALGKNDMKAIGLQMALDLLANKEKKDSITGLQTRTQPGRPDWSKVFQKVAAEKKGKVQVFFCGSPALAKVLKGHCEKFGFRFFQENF

Chain of Streptavidin (Streptomyces avidinii) (P22629 whole entry, looked up): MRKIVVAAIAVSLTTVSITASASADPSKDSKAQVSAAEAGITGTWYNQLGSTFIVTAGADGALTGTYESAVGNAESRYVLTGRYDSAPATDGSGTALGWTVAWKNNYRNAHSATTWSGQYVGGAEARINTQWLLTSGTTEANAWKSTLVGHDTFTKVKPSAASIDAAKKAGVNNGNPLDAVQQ
Chain of Torsin-1A (Homo sapiens) (O14656 whole entry, looked up): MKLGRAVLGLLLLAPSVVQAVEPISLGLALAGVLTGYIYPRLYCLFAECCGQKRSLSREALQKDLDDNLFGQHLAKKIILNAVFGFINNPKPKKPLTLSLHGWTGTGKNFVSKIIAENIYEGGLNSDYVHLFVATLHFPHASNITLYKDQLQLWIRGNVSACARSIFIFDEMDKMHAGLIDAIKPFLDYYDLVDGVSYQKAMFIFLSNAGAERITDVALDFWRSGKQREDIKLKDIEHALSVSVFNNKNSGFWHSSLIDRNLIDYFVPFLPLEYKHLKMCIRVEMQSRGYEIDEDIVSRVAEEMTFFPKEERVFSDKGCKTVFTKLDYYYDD
Chain of NADPH oxidase 4 (Homo sapiens) (Q9NPH5 whole entry, looked up): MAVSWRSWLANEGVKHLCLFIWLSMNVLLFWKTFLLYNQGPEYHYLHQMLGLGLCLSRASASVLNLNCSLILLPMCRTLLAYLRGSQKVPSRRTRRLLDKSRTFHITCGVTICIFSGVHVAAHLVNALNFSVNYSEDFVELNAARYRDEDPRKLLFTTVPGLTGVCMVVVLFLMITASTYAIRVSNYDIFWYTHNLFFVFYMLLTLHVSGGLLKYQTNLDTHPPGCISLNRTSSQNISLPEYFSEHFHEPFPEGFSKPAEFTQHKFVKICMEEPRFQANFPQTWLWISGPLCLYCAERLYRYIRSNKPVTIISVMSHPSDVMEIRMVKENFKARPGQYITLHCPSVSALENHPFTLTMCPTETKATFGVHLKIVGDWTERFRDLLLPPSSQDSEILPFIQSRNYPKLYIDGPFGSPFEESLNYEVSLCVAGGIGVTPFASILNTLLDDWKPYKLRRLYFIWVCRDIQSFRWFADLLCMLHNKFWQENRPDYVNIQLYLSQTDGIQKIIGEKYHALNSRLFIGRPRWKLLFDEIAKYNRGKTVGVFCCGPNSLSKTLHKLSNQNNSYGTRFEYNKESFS
Chain of NADPH oxidase 2 (Homo sapiens) (P04839 whole entry, looked up): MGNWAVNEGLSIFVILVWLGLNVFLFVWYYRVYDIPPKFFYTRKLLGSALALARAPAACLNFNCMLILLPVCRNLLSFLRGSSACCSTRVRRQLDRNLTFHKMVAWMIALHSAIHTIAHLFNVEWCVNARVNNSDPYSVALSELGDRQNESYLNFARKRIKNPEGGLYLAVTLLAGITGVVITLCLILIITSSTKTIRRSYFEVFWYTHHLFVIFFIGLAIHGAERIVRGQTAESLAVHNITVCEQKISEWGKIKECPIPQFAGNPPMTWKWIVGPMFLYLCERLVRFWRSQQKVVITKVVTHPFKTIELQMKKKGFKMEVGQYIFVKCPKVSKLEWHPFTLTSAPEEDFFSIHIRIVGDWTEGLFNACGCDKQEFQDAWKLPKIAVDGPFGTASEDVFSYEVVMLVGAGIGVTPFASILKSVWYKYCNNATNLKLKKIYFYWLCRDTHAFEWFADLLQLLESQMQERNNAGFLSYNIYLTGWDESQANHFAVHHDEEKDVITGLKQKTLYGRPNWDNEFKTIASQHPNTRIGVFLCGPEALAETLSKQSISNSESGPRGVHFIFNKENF

SMILES | composite z-score [1] | z-score [2] | z-score [3] | z-score [4] | z-score [5] | composite z-score [6] | composite z-score [7] | composite z-score (Torsin-1A (Homo sapiens) [8]) | composite z-score (Torsin-1A (Homo sapiens) [9]) | composite z-score [10] | z-score [11] | composite z-score [12] | z-score [13] | z-score [14] | z-score [15] | z-score [16] | z-score [17] | z-score [18] | z-score [19] | z-score [20]
C=CCN1C(=O)[C@]2(O[C@H](CCn3cc([C@H](O)c4ccccc4)nn3)[C@@H]([Si](C)(C)c3ccc(OC)cc3)[C@@H]2C)c2cc(NC(=O)c3ccc(OC)cc3)ccc21 | 0.0292 | -3.84 (inactive) | -1.5 (inactive) | 1.05 (inactive) | -1.54 (inactive) | -0.0759 | 0.117 | -0.68 | 0.0247 | 1.36 | 0.294 (inactive) | 0.179 | 5.48 (inactive) | 2.21 (inactive) | 2.59 (inactive) | 1.18 (inactive) | -0.0732 | 0.51 (inactive) | 0.564 (inactive) | -0.0881
C=C(C)[C@@H]1CC=C(C(O)C2C=CC3C(=O)N(C)C(=O)C3N2Nc2ccc([N+](=O)[O-])cc2[N+](=O)[O-])CC1 (stereo not given in full) | 0.291 | -0.181 (inactive) | 0.0728 (inactive) | 2.16 (inactive) | 0.386 (inactive) | 0.707 | -0.0762 | 0.414 | 1.14 | 0.413 | -1.03 (inactive) | 0.807 | 22.8 (active) | 6.33 (inactive) | 0.0383 (inactive) | 1.46 (inactive) | -1.42 | -0.188 (inactive) | 0.811 (inactive) | 2.85
C=C(CCCC)/C(=C/C[C@@H](OC(C)=O)c1ccc(CO)o1)c1cnc2ccccc2c1 | 0.401 | -0.257 (inactive) | -0.134 (inactive) | 2.76 (inactive) | 0.128 (inactive) | 0.843 | 0.0536 | 1.18 | 1.13 | 1.39 | 0.105 (inactive) | 0.0077 | 9.2 (active) | 1.25 (inactive) | 2.11 (inactive) | 0.406 (inactive) | 0.509 | -0.383 (inactive) | -0.837 (inactive) | -0.426
C=C(CCCC)/C(=C/C[C@H](OC(=O)c1ccncc1)c1ccc(OCCO)cc1)c1cnc2ccccc2c1 | 0.766 | -1.17 (inactive) | 0.15 (inactive) | 10.9 (active) | -0.574 (inactive) | 1.83 | -0.0221 | 1.03 | 0.667 | 1.4 | 0.339 (inactive) | 0.127 | 26.5 (active) | 11.9 (active) | 1.98 (inactive) | 1.31 (inactive) | -0.594 | -0.0888 (inactive) | 0.589 (inactive) | -0.964
O=C1O[C@@H](c2ccccc2)[C@@H](c2ccccc2)N2[C@@H](c3ccccc3OCCO)[C@]3(C(=O)Nc4ccc(C#CCCO)cc43)[C@@H](C(=O)NC[C@H](O)c3ccccc3)[C@H]12 | 0.381 | -0.908 (inactive) | 0.191 (inactive) | -0.402 (inactive) | 0.717 (inactive) | 1.63 | 1.17 | 1.49 | 1.86 | 1.94 | 0.54 (inactive) | 1.63 | 1.54 (inactive) | 0.913 (inactive) | -1.33 (inactive) | 1.28 (inactive) | -0.471 | 1.59 (inactive) | 0.462 (inactive) | 0.689
CC(C)C(O)C1C=CC2C(=O)NC(=O)C2N1Nc1ccccn1 (stereo not given) | 0.122 | 0.813 (inactive) | -0.248 (inactive) | -0.143 (inactive) | 0.219 (inactive) | 0.0669 | -0.0421 | 0.238 | 0.407 | -0.212 | -0.668 (inactive) | 0.134 | -0.292 (inactive) | 0.695 (inactive) | -0.0484 (inactive) | 0.826 (inactive) | -0.846 | -1.22 (inactive) | -1.41 (inactive) | -1.79
CN(C)CCCNC(=O)[C@@H]1c2ccccc2C(=O)N(Cc2ccccc2C(F)(F)F)[C@H]1c1ccc(CO)cc1 | 0.0246 | -0.574 (inactive) | 0.405 (inactive) | -0.206 (inactive) | -0.951 (inactive) | -0.734 | -0.16 | 0.0406 | -0.0393 | 0.547 | 1.77 (inactive) | -0.103 | 2.54 (inactive) | 0.793 (inactive) | 1.21 (inactive) | 0.64 (inactive) | -0.0975 | 0.383 (inactive) | 1.03 (inactive) | 1.11
COC(=O)[C@@]1(Cc2ccc(OC)cc2)[C@H]2c3cc(C(=O)N4CCCC4)n(Cc4ccc(Cl)c(C(F)(F)F)c4)c3C[C@H]2CN1C(=O)c1ccccc1 | 0.344 | -3.32 (inactive) | 0.237 (inactive) | 0.0143 (inactive) | -0.218 (inactive) | 1.59 | 0.728 | 0.557 | 1.28 | -0.152 | -0.557 (inactive) | 1.19 | 1.24 (inactive) | -0.382 (inactive) | -0.397 (inactive) | -1.17 (inactive) | 2.85 | 0.449 (inactive) | 1.28 (inactive) | -4.74
